Read-outs that look alike come from different tables or passages of the source. Hit rate of the full screen: of about 13,000 compounds, about 3,200 (25%) showed an effect of 50% or more. This is one part of the list.
Tested on: P. falciparum stage V gametocytes
Design: BacTiter-Glo ATP luminescence viability of purified stage V gametocytes in 384-well plates, per cent inhibition versus DMSO
Details: 48 h, 5 µM, inhibitor

Row | SMILES | % Inhibition [%] | % Inhibition (% Inhibition) [%]
1 | Cc1ccc(F)c(OC2CCN(c3ccc(C(=O)NC4CC4)cn3)CC2)c1 [TCMDC-134036] | 27.07 | 
2 | O=C(Nc1cccc(-c2cccc(-c3nc4ccccc4[nH]3)c2)c1)NC1CC1c1ccccc1 (centres unmarked) [TCMDC-133253] |  | -2.475
3 | CC(=O)Nc1ccc(OCCN(CC(C)(C)C)c2ccc(C#N)c(C(F)(F)F)c2)c(Cl)c1 [TCMDC-132786] | 66.46 | 
4 | O=C(/C=C/c1ccc(Cl)c(Cl)c1)NCCCCCN1CCC(NC(=O)Nc2ccccc2F)CC1 [TCMDC-139386] | -2.666 | 
5 | Cc1cc(N2CCN(CC3CCN(C)CC3)CC2)nc(Nc2ccc(Cl)cc2)n1 [TCMDC-137012] | 55.47 | 
6 | CC(C)(C)OC(=O)NCCc1cccc(-c2c[nH]c3ncc(-c4cccc(NS(C)(=O)=O)c4)cc23)c1 [TCMDC-136294] | 27.56 | 
7 | Cc1ccc(S(=O)(=O)NC2CCN(c3ccnc4cc(Cl)ccc34)C2)cc1 (centres unmarked) [TCMDC-133652] | 11.61 | 
8 | O=C(NCCN1CCCC1)c1ccc(-c2ccc(-c3nc4cc(C(F)(F)F)ccc4[nH]3)s2)cc1 [TCMDC-132315] | 12.27 | 
9 | Cc1cc(NC(=O)Nc2ccc(I)c(OCCN(C)C)c2)ccc1Br [TCMDC-139108] | -4.695 | 
10 | CN1CCN(c2ccnc3cc4ccccc4cc23)CC1 [TCMDC-124200] | 1.444 | 
11 | c1cncc(CN2CCN(Cc3ccc(-c4ccc(-c5nc6ccccc6[nH]5)s4)cc3)CC2)c1 [TCMDC-136765] | 62.12 | 
12 | O=C(Nc1ccc(-c2ccc(-c3nc4cc(C(F)(F)F)ccc4[nH]3)s2)cc1)c1c[nH]cn1 [TCMDC-136933] | 1.444 | 
13 | c1ccc2c(NCCCCCCCNc3ccnc4ccccc34)ccnc2c1 [TCMDC-137897] | 122.9 | 
14 | c1ccc(CCNCc2ccc(-c3cccc(CNc4ccc5ncccc5c4)c3)cc2)cc1 [TCMDC-140720] | 4.928 | 
15 | Cc1cc(N2CCCC2)nc(Nc2ccc(NC(=O)C(C)Oc3ccccc3)cc2)n1 (centres unmarked) [TCMDC-124968] | 18.82 | 
16 | NC(=O)c1cccc(CNCc2ccc(-c3cccc(-c4nc5ccccc5[nH]4)c3)cc2)c1.O=C(O)C(F)(F)F [TCMDC-132570] | 70.11 | 
17 | Cc1cc(Cl)c(S(=O)(=O)NC(C)(C)C)cc1OCC(=O)NC1CCCCC1 [TCMDC-124352] | -13.59 | 
18 | Cn1nc(-c2ccc(Cl)cc2)c2cc(C(=O)NCCN3CCOCC3)sc21 [TCMDC-124416] | 0.2691 | 
19 | O=C(Nc1ccc(Cl)c(Cl)c1)N(Cc1ccccc1Br)C1CCNCC1 [TCMDC-141401] | 32.46 | 
20 | O=C(O)C(F)(F)F.O=C1CCCN1CCCNCc1cccc(-c2ccc(-c3nc4cc(C(F)(F)F)ccc4[nH]3)s2)c1 [TCMDC-132757] | -29.57 | 
21 | Oc1ccc(CCNc2nc(NCCCOc3ccccc3-c3cccnc3)nc(N3CCNCC3)n2)cc1 [TCMDC-134137] | 19.58 | 
22 | C[C@@H](NC(=O)NC(CCN1CCC2(CC1)CN(S(C)(=O)=O)c1ccccc12)c1ccc(Cl)c(Cl)c1)c1ccccc1 (stereo partly drawn) [TCMDC-141767] | 25.06 | 
23 | CCCNCc1ccc(-c2ccc(CN(Cc3ccc4c(c3)OCO4)C(=O)[C@H]3CCCO3)cc2)nc1 [TCMDC-141531] | 105.6 | 

Row | SMILES | % Inhibition [%] | % Inhibition (% Inhibition) [%]
24 | COc1ccc2nccc(NN=Cc3cccnc3)c2c1 [TCMDC-142032] | -14.51 | 
25 | CC(=O)Nc1cc(C(=O)Nc2cccc(-c3csc(-c4nc5ccccc5[nH]4)c3)c2)ccc1C [TCMDC-132397] | -24.51 | 
26 | CCCCCN1CCCN(Cc2cccc(NC(=O)c3ccc4ccccc4c3)c2)CC1 [TCMDC-141854] | -83.26 | 
27 | CC1CN(Cc2ccc(-c3cccc(-c4nc5ccc(F)cc5[nH]4)c3)cc2)CC(C)O1 (centres unmarked) [TCMDC-133813] | -17.46 | 
28 | COc1ccc2nccc([C@@H](O)CN3CCC(NCc4ccc5c(c4)N(C)C(=O)CO5)CC3)c2c1 [TCMDC-141093] | -7.365 | 
29 | CCCCOc1ccc(-n2c(Nc3ccccc3)nc3cc(S(N)(=O)=O)ccc32)cc1 [TCMDC-135489] | -3.968 | 
30 | COc1ccc2nc(-c3ccccc3)cc(NCCN(C)C)c2c1 [TCMDC-123487] | -6.807 | 
31 | O=C(NC1CCN(Cc2ccccc2)CC1)c1ccc(-c2nc3cc(Cl)c(Cl)cc3[nH]2)s1 [TCMDC-140086] | -3.887 | 
32 | CCOc1ccc(OCCCON2C(N)=NC(N)=NC2(C)C)cc1 [TCMDC-131735] | -0.1444 | 
33 | N#Cc1ccc(N(CCOC(=O)c2ccccc2)Cc2ccccc2C(F)(F)F)cc1C(F)(F)F [TCMDC-135738] | -18.34 | 
34 | Cc1nc(-c2nc(NCc3ccccn3)ncc2-c2ccsc2)sc1C [TCMDC-125360] | 31.08 | 
35 | CCc1cccc2sc(N3CCN(C(=O)c4ccc([N+](=O)[O-])o4)CC3)nc12 [TCMDC-124317] | 88.03 | 
36 | Cc1ccc(Nc2nc(C)cc(N3CCN(CCc4ccccc4)CC3)n2)cc1 [TCMDC-134023] | -10.5 | 
37 | Nc1nc(N)c2c(ccc3nn(C4CCCC4)cc32)n1 [TCMDC-137960] | -20 | 
38 | COc1ccccc1-c1ccc(CNC(=O)C(CN2CCN(C)CC2)c2ccccc2)cc1 (centres unmarked) [TCMDC-136897] | 12.07 | 
39 | CCCCCC(C)C(C)c1cc(O)c2c(c1)OC(C)(C)CC2c1cc[n+]([O-])cc1 (centres unmarked) [TCMDC-131347] | 15.63 | 
40 | Cc1nc(Cl)c2c(-c3ccccc3)csc2n1 [TCMDC-125437] | -3.595 | 
41 | CC1CCc2sc(-c3nnc(SC(C)C(=O)NC4CC4)o3)cc2C1 (centres unmarked) [TCMDC-124866] | 6.4 | 
42 | Cc1nc(-c2cccc(C(=O)NC3CCC(CCN4CCc5ccc(-c6cccnc6)cc5CC4)CC3)c2)no1 (centres unmarked) [TCMDC-140228] | -46.69 | 
43 | O=c1cc(NCCCNC2CCOc3c(I)cc(Cl)cc32)[nH]c2ccccc12 (centres unmarked) [TCMDC-139489] | -10.52 | 
44 | CCCCCCCCc1c(C)[nH]c(C)c(I)c1=O [TCMDC-137430] | 48.86 | 
45 | CCOc1c(CNCCCNc2cc(=O)c3ccccc3[nH]2)cc(I)cc1OC [TCMDC-139847] | -35.79 | 
46 | COC(=O)C(=O)c1c(-c2ccccc2)c(-c2ccc(OC)c(OC)c2)c2c3cc(OC)c(OC)cc3ccn12 [TCMDC-125088] | 26.26 | 

Row | SMILES | % Inhibition [%] | % Inhibition (% Inhibition) [%]
47 | NC(N)=NCC=C(c1ccccc1)c1ccccc1 [TCMDC-137566] | 51.32 | 
48 | COc1ccc2nccc(N3CCC(CCNCc4ccc5c(n4)NC(=O)CS5)CC3)c2c1.Cl [TCMDC-141905] | -14.76 | 
49 | Cc1ccc(NC(=O)Nc2ccccc2F)cc1-c1ccc(C(=O)Nc2ccncc2)cc1 [TCMDC-133706] | -10.32 | 
50 | COc1ccc(-c2cnc(N)c(-c3nc4ccc(Br)cc4[nH]3)c2)cc1 [TCMDC-133074] | -6.966 | 
51 | CCCCN(CCCC)CCOc1cc2c(cc1OC)CCN2C(=O)/C=C/c1ccccc1Cl [TCMDC-141328] | 30.32 | 
52 | COC(=O)c1c(NC(=O)c2cccc(C(F)(F)F)c2)sc2c1CCN(Cc1ccccc1)C2 [TCMDC-125828] | -72.37 | 
53 | CCCNCc1ccc(-c2ccc(CN(CCOC)C(=O)CCCOCc3ccccc3)cc2)nc1 [TCMDC-141543] | 33.78 | 
54 | O=C(NC1CCN(Cc2ccccc2)CC1)c1cc(-c2ccncc2)c(-c2ccc(Cl)c(O)c2)o1 [TCMDC-135453] | 2.681 | 
55 | CC(=O)Nc1nc(C(=O)Nc2cccc(-c3ccc(-c4nc5c(C)cccc5[nH]4)cc3)c2)cs1 [TCMDC-137123] | 80.9 | 
56 | CNCCNCc1cccc(-c2ccc(-c3nc4c(C)cccc4[nH]3)cc2)c1 [TCMDC-132831] | 94.01 | 
57 | CCN(CC)CCNc1ccnc2ccc3ccccc3c12 [TCMDC-131800] | 5.083 | 
58 | CNCCNCc1ccc(-c2ccc(-c3nc4ccc(F)cc4[nH]3)s2)cc1 [TCMDC-132829] | 87.07 | 
59 | FC(F)(F)COc1ccc(CNCCCCCCNCc2ccc(OCC(F)(F)F)c3ccccc23)c2ccccc12 [TCMDC-137853] | 131 | 
60 | CC1(C)N=C(N)N=C(N)N1c1ccc([N+](=O)[O-])cc1 [TCMDC-124128] | 35.22 | 
61 | COc1ccc2nccc([C@@H](O)CN3CCC(NCC4COc5ccccc5O4)CC3)c2c1 (stereo partly drawn) [TCMDC-140733] | 86.29 | 
62 | CCN1CCC(N(Cc2ccc(-c3ccc(C(F)(F)F)cc3)cc2)C(=O)Cn2c(CCc3cccc(F)c3F)cc(=O)c3ccc(OCc4ccccc4)cc32)CC1 [TCMDC-141292] | 107.3 | 
63 | Cc1c(C)c2c(c(C)c1O)CC[C@](C)(C(=O)N1CCC(CCN3CCC(c4c[nH]c5ccccc45)CC3)CC1)O2 [TCMDC-139891] | 102.8 | 
64 | CC(Cc1ccc(C(=O)N2CCN(C(=O)c3ccc(CC(C)NCCc4cccc(Cl)c4)cc3)CC2)cc1)NCCc1cccc(Cl)c1 (centres unmarked) [TCMDC-139613] | 105.5 | 
65 | COc1nc2c(CCN3CC[C@H](NCc4cc(C#N)c5c(c4)CCO5)[C@H](O)C3)ccnc2cc1F [TCMDC-135969] | -20.52 | 
66 | O=C(Nc1ccccc1-c1ccccc1)C1CCCN1C(=O)Nc1ccc(Cl)cc1 (centres unmarked) [TCMDC-123648] | 32.25 | 
67 | CCCOc1ccc(NC(=O)c2cccs2)cc1Cl [TCMDC-141129] | 16.1 | 
68 | Cc1cc(N[C@@H](CC(C)C)C(=O)NCc2cccc(F)c2)nc(NCCc2ccc(F)cc2)n1 [TCMDC-134792] | 53.15 | 
